Bioassay records: PubChem BioAssay, National Center for Advancing Translational Sciences (NCATS)
The list is not random: actives were taken first. Their share in the collection is about 1.2%.
TexasRed fluor = alters Texas Red total fluorescence, flagging assay interference. TRb/SRC2 Texas Red total fluorescence interference. hit rate 0.29% among 280,000. Potency, µM (series often up to 106 µM), without a hit: at the top dose fluorescence change, negative = quenching; active = well fitted curve in either direction with a large enough effect; inconclusive = small, poorly fitted or top-dose-only effect
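Human TRβ ligand-binding domain (0.6 uM) and Texas Red SRC2 peptide (20 nM) in Tris buffer with 1 uM T3 and 5% DMSO were incubated with pinned compound for 5 hr at ambient temperature. Total fluorescence was computed as S + 2P (555/632 nm).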
VDR inh = blocks the human vitamin D receptor; VDR-SRC2-3 peptide fluorescence polarization, 2 h; P11473; hit rate 0.93% among 400,000; Potency, µM, for inactives: max response, negative = inhibition, hits mostly inhibitors
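Compounds are added to VDR with labelled SRC2-3 coactivator peptide and held 2 h at room temperature. Inhibition of the VDR–peptide interaction is then read as a change in fluorescence polarization.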
TRb SRC2 PPI = TRbeta-SRC2 interaction inhibition; hit rate 0.065% among 280,000; P10828; TRbeta-SRC2 peptide binding, fluorescence polarization; receptor liganded with 1 µM T3; Potency, µM (series often up to 106 µM), inactives show at the highest dose activity change, negative = inhibition, actives largely listed as inhibitors;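 note: plate controls were bound peptide for no effect and peptide without receptor for full effect; nearly all actives have a fitted effect of over 50% in size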
Target sequence (P10828 whole entry, looked up): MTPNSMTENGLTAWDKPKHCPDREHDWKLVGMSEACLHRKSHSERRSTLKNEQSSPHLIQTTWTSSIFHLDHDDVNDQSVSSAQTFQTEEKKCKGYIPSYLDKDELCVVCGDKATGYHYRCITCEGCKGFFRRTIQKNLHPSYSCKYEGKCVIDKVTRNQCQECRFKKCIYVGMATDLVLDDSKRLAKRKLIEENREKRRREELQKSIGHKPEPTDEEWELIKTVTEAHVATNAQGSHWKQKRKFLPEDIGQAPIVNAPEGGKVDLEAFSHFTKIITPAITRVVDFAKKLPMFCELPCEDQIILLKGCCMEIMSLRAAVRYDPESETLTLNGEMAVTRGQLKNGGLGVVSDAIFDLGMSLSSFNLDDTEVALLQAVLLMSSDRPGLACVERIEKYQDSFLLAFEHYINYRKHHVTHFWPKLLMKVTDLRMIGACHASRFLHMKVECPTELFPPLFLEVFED
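Fluorescence polarization of 20 nM Texas Red SRC2 peptide with 0.6 uM human TRb ligand-binding domain, in Tris buffer with 1uM T3 and 5% DMSO. Incubated 5 hr ambient; normalized to unbound and bound controls.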
GoLoco inh red = RGS12 GoLoco-Gai1 interaction inhibition; P63096; Gai1:RGS12 GoLoco peptide FP, rhodamine, 10 min; Potency, µM (doses to about 61.6 µM), for the others: top-dose activity, negative = inhibition, actives largely listed as inhibitors; hit rate 0.44% among 230,000; active = well fitted inhibition curve with a large enough effect, not every such curve was filed as active; inactive = no such curve, though single readings can be large or run the other way; note: nearly all actives have a fitted effect of over 30% in size
KAT2A inh = blocks human GCN5L2 histone acetyltransferase | Q92830 | GCN5L2 HAT assay, ThioGlo1 CoA-SH fluorescence | Potency, µM (top dose mostly 58.9 µM), for the others: at the highest dose activity change, negative = inhibition, actives largely listed as inhibitors | hit rate 0.21% among 390,000 | AID 504327
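GCN5L2 (20nM final) in 50mM HEPES, 0.1mM EDTA pH 7.5, 0.01% Tween-20 was preincubated 15 min at room temperature with compound, then given ThioGlo1 (50uM), H3(1-25) peptide (75uM) and acetyl-CoA (70uM); CoA-thiol fluorescence (Ex340/Em540) was read at 0 and 20 min.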
Numbers without * were called inactive; ? = inconclusive; nt = not tested or not shown; ! = not confirmed by another sample; [ ] = remark or other dose. Unless noted, calls come from the whole dose curve; as a rule, active = well fitted curve in the direction sought with a large enough effect; inconclusive = small, poorly fitted or top-dose-only effect, or another doubt; inactive = no such curve, though single readings can be large; an effect the other way counts as inactive or inconclusive. Unless noted, % is set by controls: 0 for no effect and ±100 for the full control effect; potency is the fitted concentration of half-maximal effect.

SMILES | TexasRed fluor | VDR inh | TRb SRC2 PPI | GoLoco inh red | KAT2A inh
COc1ccc(N)c2c1C(=O)c1ccccc1C2=O | 50µM*[fluorescent] | ? | 32µM* | 48% | -7%
C=C1c2cccc(O)c2C(=O)C2C(=O)[C@]3(O)C(=O)C(C(N)=O)C(=O)[C@@H](N(C)C)[C@@H]3[C@@H](O)[C@H]12 (some centres not stated) | nt | -24% | nt | nt | 7.9µM*
COCCNC(=O)/C(C#N)=C/c1ccc(OC(=O)c2cccs2)c(OC)c1 | 0% | 71µM* | -29% | 9% | -5%
C/C(=N\NC(=O)c1cccnc1)c1ccc(OC2OCCOC2Oc2ccc(/C(C)=N/NC(=O)c3cccnc3)cc2)cc1 (configuration not stated) | -2% | 40µM* | 3% | 10% | -5%
COc1cc(N=C2C(=O)N3c4c(cccc42)C(C)=CC3(C)C)cc(OC)c1 | -1% | ? | 3% | 0% | -5%
Cc1cc2c(cc1S(=O)(=O)NCc1ccccc1)OCC(=O)N2 | 6% | 8% | -4% | nt | 25µM*!
COc1cc(OC)cc(C2=Nn3c(nnc3-c3ccccc3OC)SC2)c1 | -1% | nt | 1% | nt | nt
COc1cccc(C(=O)Nc2sc3c(c2C#N)CCN(C(C)=O)C3)c1 | 1% | 79µM* | -2% | 60% | -20%
CC(=O)OCC1=C(C(=O)O)N2C(=O)C(NC(=O)Cc3cccs3)C2SC1 (configuration not stated) | 0% | nt | 2% | -22% | nt
Cc1ccc2c(c1)C(=O)C(=O)N2CCCOc1ccccc1C | 6% | 40µM* | 1% | -52% | -1%
O=C1c2ccccc2C(=O)c2c(O)c(O)cc(O)c21 | -21% | 50µM*! | -16% | 7% | 7.9µM*!
Cc1cccc(N2CCN(C(=O)C3CCN(c4ncnc5c4nc4n5CCCCC4)CC3)CC2C)c1 (configuration not stated) | 20µM*[quencher] | 13% | -6% | nt | -1%
CC[C@H](C)[C@H](NC(=O)CNC(=O)[C@@H](NC(=O)[C@@H](NC(=O)[C@H](Cc1ccc(O)cc1)NC(=O)[C@H](CC(C)C)NC(=O)[C@H](C)NC(=O)[C@H](CCC(N)=O)NC(=O)CNC(=O)[C@@H]1CCCN1C(=O)CNC(=O)[C@H](Cc1ccccc1)NC(=O)[C@H](Cc1cnc[nH]1)NC(=O)[C@@H](NC(=O)CNC(=O)[C@H](CCCNC(=N)N)NC(=O)[C@H](CCCNC(=N)N)NC(=O)[C@@H](NC(=O)[C@H](CC(N)=O)NC(=O)[C@@H](N)CS)[C@@H](C)O)[C@@H](C)CC)[C@@H](C)O)[C@@H](C)O)C(=O)O | 1% | ? | 6% | nt | 1%
Oc1ccc(Cc2ccccc2)c2cccnc12 | nt | 2% | nt | nt | nt
Oc1ccccc1C1CC(c2cccs2)=NC(c2cccc(Br)c2)N1 (configuration not stated) | 0% | 71µM* | 9% | 103% | -11%
O=c1cc(-c2ccccc2Cl)oc2cc(O)cc(O)c12 | 1% | -1% | -5% | -10% | -23%
c1coc(-c2nc3cc4ccccc4cc3nc2-c2ccco2)c1 | nt | 22µM* | nt | nt | nt
Cc1ccc(C2=C(Cl)C(=O)C(c3ccc(C)cc3)=C(Cl)C2=O)cc1 | nt | nt | nt | -8%[14.2 µM] | nt
Cc1c(N(C)CS(=O)(=O)O)c(=O)n(-c2ccccc2)n1C | 2% | -14% | -13% | 28µM*! | 23%
Cc1ccc(S(=O)(=O)N2CCN(c3nc(-c4ncccn4)nc4ccccc34)CC2)cc1 | nt | -4% | nt | nt | nt
Cc1ccc(NC(=O)CSc2nc(C)c(Cc3ccccc3)c(=O)[nH]2)cc1C | 40µM*![quencher] | -6% | ? | 0% | 1%
Cc1ccccc1-c1cncnc1NCc1ccccc1 | nt | -16% | nt | -12% | -14%
CCOC(=O)NN1C(=O)c2ccccc2NC1c1ccc(N(C)C)cc1 (configuration not stated) | 112µM*[quencher] | -8% | -11% | 6% | 1%
Cc1ccc(C(c2c(O)nc3n(c2=O)CCS3)c2c(O)nc3n(c2=O)CCS3)cc1 | -2%[53 µM] | 50µM* | 1%[53 µM] | -10% | 0%
Cc1ccc(C)c2c1c1ccccc1n2C | -3% | 9% | -7% | -1% | -4%
SMILES | TexasRed fluor | VDR inh | TRb SRC2 PPI | GoLoco inh red | KAT2A inh
O=C(O)c1c2c(c(O)c3c1CN(C1CCCCC1)CO3)OCN(C1CCCCC1)C2 | nt | nt | nt | -3%[14.2 µM] | nt
O=C(N/N=C1\CCCc2ccccc21)c1cccc([N+](=O)[O-])c1 | -2% | -2% | 1% | 6% | 32µM*
COc1cc(OC)cc(C(=O)OCC(=O)Nc2ccc(N3CCCCC3)cc2)c1 | -1% | -9% | 2% | 18µM* | -3%
COc1ccc(C2c3sc(=O)[nH]c3SCC2C(N)=O)cc1 (configuration not stated) | -7% | -7% | 1% | 9% | 1%
O=C(O)[C@@H]1[C@@H](C(=O)NCc2ccccn2)[C@@H]2C=C[C@@H]1O2 | nt | nt | nt | -2%[14.2 µM] | nt
CCCCCCCC(=O)OC | -3%[201 µM] | nt | 6%[201 µM] | nt | nt
COc1ccc(-c2cc(-c3nnc(COC(=O)CC4CC5CCC4C5)o3)c3ccccc3n2)cc1OC (configuration not stated) | -8% | -3% | 1% | 15% | 35µM*
COCCOC(=O)/C(=C\c1cc(C(C)(C)C)c(O)c(C(C)(C)C)c1)C(C)=O | 0% | 35µM* | 9% | -3% | -6%
CCN1CCc2nc(N)sc2C1 | 1% | 89µM* | 7% | -2% | 0%
COc1ccc(Cc2ccccc2C(=O)O)cc1 | nt | 10% | nt | nt | nt
C=C(C#N)C(=O)OCC | -3% | nt | 3% | -23% | nt
C/C(=N\Nc1ccc([N+](=O)[O-])cc1)c1ccc(N)cc1 | 0.32µM*[quencher] | -1% | -27%[53 µM] | 16% | -6%
O=C(O)CSc1ncnc2nc[nH]c12 | -3% | 5% | -6% | 1% | -3%
O=[N+]([O-])c1ccc(N2CCCCC2)cc1N1CCOCC1 | 0% | 1% | -7% | -3% | -6%
COc1ccc(CNC(=O)COC(=O)Cc2ccc(Cl)cc2Cl)cc1 | 35µM*[quencher] | -11% | ? | -7% | -15%
COC(=O)c1c(NC(=O)/C(C#N)=C/c2ccccc2)sc2c1CCC2 | 5% | ? | -3% | nt | -3%
COc1ccc(NC(=O)CN(Cc2ccccc2)S(=O)(=O)c2ccc(C)cc2)cc1Cl | 6.3µM*[quencher] | -3% | -11% | nt | -1%
COc1cc2c(cc1OC)C1N(CC2)C(=O)CCC12C(=O)CCCC2=O (configuration not stated) | 2% | 71µM* | 5% | 0% | nt
CCCCn1cnc2c(SC)ncnc21 | nt | nt | nt | 5%[14.2 µM] | nt
